# In PubChem BioAssay (NCATS):
# Records with an inconclusive call do not appear. Values without a mark were called inactive. The source made the active and inactive calls. Calls follow the shape of the dose curve; as a rule, active = well fitted inhibition curve with a large enough effect; inconclusive = small, poorly fitted or top-dose-only effect; inactive = flat fitted curve, though single readings scatter. Where a SMILES comes first, the peptide text is derived from it. [ ]: non-standard residue; d: D form. dPhe(4-Cl) = N[C@H](Cc1ccc(Cl)cc1)C(=O)O; d2Nal = N[C@H](Cc1ccc2ccccc2c1)C(=O)O; dCit = NC(=O)NCCC[C@@H](N)C(=O)O; d3Pal = N[C@H](Cc1cccnc1)C(=O)O
# System: NIH3T3
# Assay: Cytotoxic Profiling of Annotated Libraries Using Quantitative High-Throughput Screening (AID 1296008); also: nearly all actives have a fitted effect of over 60% in size
# Conditions: Five cell lines viability, CellTiter-Glo ATP luminescence, 48-72 h; max response: stronger effect = lower value
# In short: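 Cytotoxicity was measured as CellTiter-Glo ATP luminescence, read after 10 min at room temperature. Compound treatment of the cells lasted 48 or 72 hr at 37 degrees Celsius in a qHTS format.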
# % is scaled to controls: 0 for no effect and ±100 for the full control effect; potency is read from the fitted curve at half-maximal effect.
SMILES,max response [%],Potency
CCc1cc(CN2CC(C(=O)O)C2)sc1-c1noc(-c2ccc(Oc3ccccc3)cc2)n1,-43,–
C[C@@H]1CC[C@]2(C(=O)O[C@@H]3O[C@H](CO)[C@@H](O)[C@H](O)[C@H]3O)CC[C@]3(C)C(=CCC4[C@@]5(C)C[C@@H](O)[C@H](O)[C@@](C)(C(=O)O[C@H]6[C@H](O)C[C@@]7(C)C(CC[C@]8(C)C7CC=C7[C@H]9[C@](C(=O)O[C@@H]%10O[C@H](CO)[C@@H](O)[C@H](O)[C@H]%10O)(CC[C@@H](C)[C@@]9(C)O)CC[C@]78C)[C@@]6(CO)C(=O)O)C5CC[C@]43C)[C@@H]2[C@]1(C)O (stereo partly drawn),4.48,–
CCOC(=O)Nc1cc(-c2ccc(C)c(NS(C)(=O)=O)c2)nn2c(C)nnc12,–,9.2 µM (active)
CC1=C(/C=C/C(C)=C\C=C\C(C)=C/C(=O)O)C(C)(C)CCC1,0.69,–
CC[C@H]1OC(=O)[C@](C)(F)C(=O)[C@H](C)[C@@H](O[C@@H]2O[C@H](C)C[C@H](N(C)C)[C@H]2O)[C@](C)(OC)C[C@@H](C)C(=O)[C@@H](C)[C@H]2N(CCCCn3cc(-c4cccc(N)c4)nn3)C(=O)O[C@]12C,1.26,–
CCCC(=O)C1CCN(c2ncnc3c2CN(C(=O)c2ccc(-c4ccccc4)cc2)CC3)CC1,-13.2,–
CC(=O)CC1CCC(C(C)C(=O)OCC(O)CO)O1 (stereo not drawn),-24.7,–
CC(C)CC1NC(=O)C2CC3(O)c4ccccc4NC3N2C1=O (stereo not drawn),-1.31,–
CC1COC(Nc2ccc3ncnc(Nc4ccc(OCc5nccs5)c(Cl)c4)c3c2)=N1 (stereo not drawn),3.7,–
Nc1ncnc2c1nc(N)n2[C@@H]1O[C@H](CO)[C@@H](O)[C@H]1O,–,4.11 µM (active)
COc1cc(O)cc(/C=C/c2ccc(O[C@@H]3O[C@H](CO)[C@@H](O)[C@H](O)[C@H]3O)cc2)c1,4.58,–
NCc1c[nH]c(=S)n1[C@@H]1CCc2c(F)cc(F)cc2C1,-1.29,–
Nc1nccn2c(C3CCC(C(=O)O)CC3)nc(-c3cc4cccc(Cl)c4[nH]3)c12 (stereo not drawn),–,7.31 µM (active)
CC1CCC2(C=O)C(CO)=CCCC2C1(C)CC(=O)O (stereo not drawn),-21.3,–
COC1CC(O[C@H]2CC[C@@]3(C)C(=CC[C@]4(O)C3[C@H](OC(C)=O)[C@@H](OC(=O)c3ccccc3)[C@]3(C)[C@@H](C(C)=O)CC[C@@]34O)C2)OC(C)C1OC1CC(OC)C(OC2CC(OC)C(OC3OC(C)C(OC4OC(CO)C(O)C(O)C4O)C(OC)C3O)C(C)O2)C(C)O1 (stereo partly drawn),-0.853,–
C[C@@H]1O[C@@H](O[C@H]2[C@@H](OC(=O)[C@]34CCC(C)(C)CC3C3=CCC5[C@@]6(C)C[C@H](O)[C@H](O[C@@H]7O[C@H](C(=O)O)[C@@H](O)[C@H](O)[C@H]7O)[C@@](C)(C(=O)O)C6CC[C@@]5(C)[C@]3(C)CC4)OC[C@H](O)[C@@H]2O)[C@H](O)[C@H](O)[C@H]1O[C@@H]1OC[C@@H](O)[C@H](O)[C@H]1O (stereo partly drawn),-0.698,–
CC#CC(=O)N1CCC[C@H]1c1nc(-c2ccc(C(=O)Nc3ccccn3)cc2)c2c(N)nccn12,-4.42,–
C[C@@H]1O[C@@H](O[C@H]2[C@H](O[C@H]3CC[C@@]4(C)C(CC[C@]5(C)C4CC=C4[C@@H]6CC(C)(C)CC[C@]6(C(=O)O[C@@H]6OC[C@H](O)[C@H](O)[C@H]6O[C@@H]6O[C@@H](C)[C@H](O[C@@H]7O[C@H](CO)[C@@H](O)[C@H](O)[C@H]7O)[C@H](O)[C@H]6O)[C@H](O)C[C@]45C)C3(C)C)O[C@H](CO)[C@@H](O[C@@H]3OC[C@@H](O)[C@H](O)[C@H]3O)[C@@H]2O)[C@H](O)[C@H](O)[C@H]1O (stereo partly drawn),-3.79,–
CC1(C)CC[C@]2(C(=O)O[C@@H]3O[C@H](CO)[C@@H](O)[C@H](O)[C@H]3O)CC[C@]3(C)C(=CCC4[C@@]5(C)C[C@@H](O)[C@H](O)C(C)(C)C5[C@H](O)C[C@]43C)[C@@H]2[C@@H]1O (stereo partly drawn),-3.1,–

SMILES,max response [%],Potency
CC(C)=CCC(O)/C(C)=C/CO[C@@H]1O[C@H](CO)[C@@H](O)[C@H](O)[C@H]1O (stereo partly drawn),0.203,–
CN1CCN(Cc2ccc(-c3cnc4[nH]cc(-c5ccc6[nH]ccc6c5)c4c3)cc2)CC1,–,14.6 µM (active)
CC1C(=O)OCC2=CCN3CCC(OC(=O)C(C)(O)C1(C)O)C23 (stereo not drawn),-32,–
CCN1CCN(Cc2ccc(Nc3ncc(F)c(-c4cc(F)c5nc(C)n(C(C)C)c5c4)n3)nc2)CC1,1.34,–
CC(=O)O[C@@H]1[C@@H](O)[C@H](C)O[C@@H](O[C@H]2[C@@H]3C=CO[C@@H](O[C@@H]4O[C@H](CO)[C@@H](O)[C@H](O)[C@H]4O)[C@@H]3[C@@]3(CO)O[C@@H]23)[C@@H]1OC(=O)/C=C/c1ccccc1,-1.99,–
CC1=CCC2C(C)(C)CCC[C@]2(C)[C@@]12CC[C@](C)(CC(=O)O)O2 (stereo partly drawn),-1.28,–
O=S(=O)(NC1CCC(c2cc(F)ccc2F)(S(=O)(=O)c2ccc(Cl)cc2)CC1)C(F)(F)F (stereo not drawn),-17.1,–
COc1ccc(C(=O)n2c(C)c(Cc3cccc(O[C@@H](C)C(=O)O)c3)c3cc(OC(F)(F)F)ccc32)cc1,2.93,–
CC(=O)O[C@H]1C[C@@](O)(C(C)C)C2[C@@H](OC(=O)c3ccc(O)cc3)C[C@@]3(C)O[C@H]3C[C@]21C (stereo partly drawn),-4.8,–
CC(Oc1cc(-n2cnc3ccc(CN4CCN(C)CC4)cc32)sc1C(N)=O)c1ccccc1C(F)(F)F (stereo not drawn),–,8.2 µM (active)
CC(C)[N+]1(C)C2CCC1CC(OC(=O)C(CO)c1ccccc1)C2 (stereo not drawn),-9.66,–
NC(=O)[C@H]1CCS[C@@H]2C[C@]3(CCCN3C(=O)Cc3ccc(NC(=O)COc4ccc(Cl)cc4Cl)cc3)C(=O)N12,–,11.7 µM (active)
CC(=O)O[C@@H]1[C@@H](OC(=O)/C=C/c2ccccc2)[C@@H](OC(C)=O)[C@H](O[C@H]2[C@@H]3C=CO[C@@H](O[C@@H]4O[C@H](CO)[C@@H](O)[C@H](O)[C@H]4O)[C@@H]3[C@@]3(CO)O[C@@H]23)O[C@H]1C,-0.931,–
CN1CCN(c2ccc(C(=O)Nc3n[nH]c4ccc(Cc5cc(F)cc(F)c5)cc34)c(NC3CCOCC3)c2)CC1,–,10.5 µM (active)
C=C1CC23CC1CCC2C12OC(=O)C(C)(CCC1O)C2C3C(=O)O (stereo not drawn),3.76,–
CC/C=C\[C@H](O)[C@H](O)C1=C(C)C(=O)[C@]2(O1)C(=O)N[C@@](OC)(C(=O)c1ccccc1)[C@@H]2O,1.26,–
CC(=O)N[C@H](Cc1ccc2ccccc2c1)C(=O)N[C@H](Cc1ccc(Cl)cc1)C(=O)N[C@H](Cc1cccnc1)C(=O)N[C@@H](CO)C(=O)N[C@@H](Cc1ccc(O)cc1)C(=O)N[C@H](CCCNC(N)=O)C(=O)N[C@@H](CC(C)C)C(=O)N[C@@H](CCCN=C(N)N)C(=O)N1CCC[C@H]1C(=O)N[C@H](C)C(N)=O (Ac-[d2Nal][dPhe(4-Cl)][d3Pal]SY[dCit]LRP[dA]-NH2),4.07,–
COc1cc(Br)c(S(=O)(=O)Nc2ccc(C(F)(F)F)c(O[C@@H]3CCN(C)C3)c2)cc1OC,-2.88,–
O=C(O)/C=C/c1ccc(-c2ccc(O)c(C34CC5CC(CC(C5)C3)C4)c2)cc1,–,0.92 µM (active)
